MBD2 DNA inh: blocks human MBD2 binding to methylated DNA. Q9UBB5. TR-FRET, MBD2 binding to methylated oligonucleotide. inhibition, % at 4.4 µM. hit rate 0.31% among 370,000; in the data active means inhibition above about 13%
Target sequence (Q9UBB5 whole entry, looked up): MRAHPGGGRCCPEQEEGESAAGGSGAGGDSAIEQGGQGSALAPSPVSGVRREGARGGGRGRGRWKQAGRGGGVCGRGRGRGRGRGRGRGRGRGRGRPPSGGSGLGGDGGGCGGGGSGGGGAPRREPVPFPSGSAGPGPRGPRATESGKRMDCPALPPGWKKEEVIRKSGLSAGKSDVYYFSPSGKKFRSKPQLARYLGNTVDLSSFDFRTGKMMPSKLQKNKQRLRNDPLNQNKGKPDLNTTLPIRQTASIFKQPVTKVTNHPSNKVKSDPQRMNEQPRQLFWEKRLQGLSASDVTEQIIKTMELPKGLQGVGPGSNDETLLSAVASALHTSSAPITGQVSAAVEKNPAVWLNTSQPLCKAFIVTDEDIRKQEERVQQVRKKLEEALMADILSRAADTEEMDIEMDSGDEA
UHRF1 MBD2 ctr: UHRF1 methyl-DNA binding inhibition; inhibition, % at 4.4 µM; Q96T88; AID 687016; UHRF1 binding to methylated oligo, TR-FRET; hit rate 0.75% among 370,000; in the data active means inhibition above about 21%;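 further: UHRF1 SRA domain binding a hemimethylated CpG hairpin DNA probe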
LEDGF integ inh: blocks HIV-1 LEDGF/p75-dependent DNA integration. TR-FRET IN-LEDGF/p75 DNA integration, Eu/Cy5. hit rate 0.64% among 370,000. AID 743269. inhibition, % at 3.7 µM;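 active means inhibition above the screen-wide mean plus 3 SD, cut at about 13% in these data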;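 further: signal is the Cy5 over europium emission ratio at 671 and 618 nm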
Rin1-Abl PPI inh: inhibitors of human Rin1-Abl protein interaction. P00519+Q13671. inhibition, % at 7.35 µM. TR-FRET Rin1/Abl binding, biochemical. AID 588664. hit rate 0.4% among 360,000; in the data active means inhibition above about 5%, passing the limit was not always enough
Neddylation inh: inhibitors of human cullin neddylation | P61081+Q13564 | TR-FRET cullin neddylation, biochemical | calls only at 25 µM | hit rate 0.58% among 360,000; in the data active means inhibition above about 36%
proKLK7 act: activates the human kallikrein-7 zymogen | P49862 | purified proKLK7, EDANS-DABCYL substrate fluorescence; 100% is mature enzyme control, 0% vehicle | activation, % at 7 µM | hit rate 0.9% among 370,000 | AID 652039;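 active means activation above the mean of all tested compounds plus 3 SD, computed per campaign excluding outliers beyond control limits, cut at about 13% in these data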
Target sequence (P49862 whole entry, looked up): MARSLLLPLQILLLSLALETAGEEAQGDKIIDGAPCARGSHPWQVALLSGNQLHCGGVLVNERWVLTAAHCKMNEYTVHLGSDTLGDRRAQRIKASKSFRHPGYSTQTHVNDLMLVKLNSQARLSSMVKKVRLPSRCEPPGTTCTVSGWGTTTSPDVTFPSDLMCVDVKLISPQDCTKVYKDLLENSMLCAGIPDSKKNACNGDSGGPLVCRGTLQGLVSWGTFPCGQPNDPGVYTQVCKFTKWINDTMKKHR
Rin1 Abl conf: confirmation of inhibitors of human Rin1-Abl interaction | shares compounds with Rin1-Abl PPI inh | TR-FRET Rin1-Abl binding, purified proteins | inhibition, % at 7.35 µM | hit rate 49% among 1,300
GFP quencher: quenches GFP fluorescence, counter-screen for Rin1-Abl inhibitors | inhibitors/quenchers counterscreen | AID 602125 | hit rate 8.5% among 1,300 | shares compounds with Rin1-Abl PPI inh | inhibition, % at 6.75 µM;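 further: ABL1-eGFP fusion protein alone without its partner RIN1-SBP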
Large screens that a line does not name were inactive (follow-up assays come after a bar, where shown). Only some compounds are listed: those with a hit (about 3.1% of all), similar ones and a draw of the others. Unless noted, no stated cut-off is given here; in the data, active means inhibition above about 6.5%; inactive means the rest.

Cc1cccc(NC(=O)[C@@H](CC(C)C)NC(=O)[C@@H]2Cc3ccccc3CN2)c1	Rin1-Abl PPI inh 30 | Rin1 Abl conf inactive | GFP quencher inactive
O=C(Cc1ccc(NC2=NC3CS(=O)(=O)CC3S2)cc1)NCCc1ccccc1 (stereo not drawn)	Rin1-Abl PPI inh 6.5 | Rin1 Abl conf inactive | GFP quencher inactive
CC1Cc2ccccc2N1C(=O)COC(=O)/C=C/c1cccc(F)c1 (stereo not drawn)	Rin1-Abl PPI inh 12 | Rin1 Abl conf inactive | GFP quencher inactive
Cc1nn(-c2ccccc2)c2c1C(c1ccc([N+](=O)[O-])cc1)C(C#N)=C(N)O2 (stereo not drawn)	none
Cc1cccc2cc(C(c3nnnn3C(C)(C)C)N(Cc3ccco3)CC3CCCO3)c(=O)[nH]c12 (stereo not drawn)	Rin1-Abl PPI inh 5.8 | Rin1 Abl conf 9.1 | GFP quencher inactive
O=C(c1ccncc1)N1CCN(C2CCCCC2)CC1	Rin1-Abl PPI inh 10 | Rin1 Abl conf inactive | GFP quencher inactive
CCN(C1CCCCC1)S(=O)(=O)c1ccc(-n2cnnn2)c(C)c1	Rin1-Abl PPI inh 14 | Rin1 Abl conf inactive | GFP quencher inactive
CCN(CC)C(=O)C1=C(C)N(CCC2=CCCCC2)C(=O)C(CC(=O)NCCCN(C)C)C1 (stereo not drawn)	none
CNC(=S)N1CCN(c2c(F)cc3c(=O)c(C(=O)O)cn(C4CC4)c3c2OC)CC1C (stereo not drawn)	none (not shown: Neddylation inh)
O=C(O)CSc1cc(NS(=O)(=O)c2ccc(Cl)cc2)c2ccccc2c1O	none
CCCCN(C(=O)c1cc(=O)[nH]c2ccccc12)c1c(N)n(CCCC)c(=O)[nH]c1=O	none
C[C@H]1[C@@H](NC(=O)C2CCOC2)CC[C@@]23CCCN2C(=O)CCC[C@@H]13 (stereo partly drawn)	none (no result: Rin1-Abl PPI inh, Neddylation inh, proKLK7 act)
CCn1c(Cc2ccccc2)nnc1SCC(=O)c1c(N)n(C2CC2)c(=O)[nH]c1=O	none
N#CC1=C(N)Oc2cc(O)c(Cl)cc2C1c1cccnc1 (stereo not drawn)	none
CCCCCC1NC(=O)NC1CCCCCC(=O)O (stereo not drawn)	Rin1-Abl PPI inh 14 | Rin1 Abl conf 14 | GFP quencher inactive
COCCN(C(=O)c1ccc(-c2ccc(Cl)cc2)o1)c1c(N)n(CC(C)C)c(=O)[nH]c1=O	none
CC(C)C12CN3CC(C(C)C)(CN(C1)C3c1ccc3c(c1)OCO3)C2=O (stereo not drawn)	none
O=C(Nc1ccccc1)c1cc2n(n1)C(C(F)(F)F)CC(C1CC1)N2 (stereo not drawn)	none
COc1ccc(NS(=O)(=O)c2ccc(OC)c(OC)c2)cc1OC	none
COc1ccc(SCCCn2c(=O)c3c(ncn3C)n(C)c2=O)cc1	Rin1-Abl PPI inh 7.7 | Rin1 Abl conf inactive | GFP quencher inactive
CN(C)c1cccc2c1C(=O)c1ccccc1C2=O	none
CC(C)(C)OC(=O)C[C@@H]1C/C=C\C[C@H](CC(=O)N(CCO)Cc2ccccc2)C(=O)N[C@H](Cc2ccccc2)COC1=O	none
Cc1cc(C)n2nc(C(=O)N3CCCC(Nc4ccc(F)c(F)c4)C3)cc2n1 (stereo not drawn)	none
COc1cc(NC(=O)c2cc(-c3ccc4c(c3)OCO4)on2)cc(OC)c1OC	Rin1-Abl PPI inh 12 | Rin1 Abl conf inactive | GFP quencher inactive
Cc1ccc(Cl)cc1N1C(=O)CC(C)(C)CC1=O	Rin1-Abl PPI inh 7.2 | Rin1 Abl conf inactive | GFP quencher inactive
CC(=O)Nc1ccc(-c2ccnc3c2CC(C)(C(=O)NCc2ccc(N4CCN(C)CC4)cc2)O3)cc1 (stereo not drawn)	Rin1-Abl PPI inh 8.7 | Rin1 Abl conf 6.6 | GFP quencher inactive
CCOC(=O)c1ccc(NC2=CC(=O)C(=O)c3ccccc32)cc1	none
COc1ccc(C)cc1NC(=O)NNC(=O)C(C)Oc1ccc(F)cc1Cl (stereo not drawn)	none
Cc1ccc(CNC(=O)Cc2ccc(NC3=NC4CS(=O)(=O)CC4S3)cc2)cc1 (stereo not drawn)	Rin1-Abl PPI inh 10 | Rin1 Abl conf inactive | GFP quencher inactive
CC(CCc1ccccc1)NC(=O)Cc1cccs1 (stereo not drawn)	none
CN(/N=C/c1ccc(O)cc1O)c1ncc(C(F)(F)F)cc1Cl	Rin1-Abl PPI inh 8.6 | Rin1 Abl conf inactive | GFP quencher inactive
CCN(CC)c1ccc2cc(C(N)=O)c(=N)oc2c1	none
CCOc1ccc(C(=O)Nc2nnc(C(C)C)s2)cc1OCC	Rin1-Abl PPI inh 7.8 | Rin1 Abl conf inactive | GFP quencher inactive
Cc1ccccc1OCC(=O)Nc1ccccc1-c1ccccc1	Rin1-Abl PPI inh 7.0 | Rin1 Abl conf inactive | GFP quencher inactive
CC(C)CCN1CCN(CC#Cc2ccccc2)CC1CCO (stereo not drawn)	none
Cc1cccn2c(=O)c3cc(C(=O)NCCc4ccccc4)c(=N)n(Cc4ccco4)c3nc12	none (not shown: Neddylation inh)
COc1ccc(C(=O)CSc2nnc(-c3ccco3)n2C)cc1	none
CCOc1ccc(NS(=O)(=O)c2ccc(C(=O)N3CC(C)OC(C)C3)cc2)cc1 (stereo not drawn)	Rin1-Abl PPI inh 8.9 | Rin1 Abl conf 9.7 | GFP quencher inactive
CN(CC(=O)Nc1cccc(F)c1)C(=O)c1ccc(OCc2ccccc2)cc1	Rin1-Abl PPI inh 12 | Rin1 Abl conf inactive | GFP quencher inactive
CCN(C(=O)CN1C(=O)COc2ccc(S(=O)(=O)N3CCOCC3)cc21)c1ccc(OC)cc1	Rin1-Abl PPI inh 8.2 | Rin1 Abl conf 11 | GFP quencher inactive
NC(CO)C(=O)NNCc1ccc(O)c(O)c1O (stereo not drawn)	LEDGF integ inh 43, Rin1-Abl PPI inh 37 | Rin1 Abl conf 29 | GFP quencher inactive
CC(C)C[C@@H]1COc2cccc(N3CCCC3)c2S(=O)(=O)N1C	none (no result: Rin1-Abl PPI inh, Neddylation inh)
COc1ccc(NC(=O)C2(C)Cc3c(-c4cccc(C(N)=O)c4)ccnc3O2)cc1 (stereo not drawn)	Rin1-Abl PPI inh 10 | Rin1 Abl conf inactive | GFP quencher inactive
Cc1cc(NC(=O)C2CCCCC2)ccc1NC(=O)c1ccccc1Cl	none
CC(=O)NC(c1ccccc1)c1cc(Cl)c2cccnc2c1O (stereo not drawn)	Rin1-Abl PPI inh 12 | Rin1 Abl conf 10 | GFP quencher inactive
CN(CC(=O)Nc1ccc(C#N)cc1)Cc1ccc(Cl)c(Cl)c1	Rin1-Abl PPI inh 6.1 | Rin1 Abl conf inactive | GFP quencher inactive

Source: PubChem (several laboratories)
